CYP2C9 inhib – human CYP2C9 inhibition; P11712; 96,000 tested, 20% active; CYP2C9 Supersomes, luciferin-H conversion, luminescence; inhibition, % at 5 µM; AID 777;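 active means blocking of liver enzyme CYP2C9 beyond about 50% at 5 µM, limit read from the data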
Target sequence (P11712 whole entry, looked up): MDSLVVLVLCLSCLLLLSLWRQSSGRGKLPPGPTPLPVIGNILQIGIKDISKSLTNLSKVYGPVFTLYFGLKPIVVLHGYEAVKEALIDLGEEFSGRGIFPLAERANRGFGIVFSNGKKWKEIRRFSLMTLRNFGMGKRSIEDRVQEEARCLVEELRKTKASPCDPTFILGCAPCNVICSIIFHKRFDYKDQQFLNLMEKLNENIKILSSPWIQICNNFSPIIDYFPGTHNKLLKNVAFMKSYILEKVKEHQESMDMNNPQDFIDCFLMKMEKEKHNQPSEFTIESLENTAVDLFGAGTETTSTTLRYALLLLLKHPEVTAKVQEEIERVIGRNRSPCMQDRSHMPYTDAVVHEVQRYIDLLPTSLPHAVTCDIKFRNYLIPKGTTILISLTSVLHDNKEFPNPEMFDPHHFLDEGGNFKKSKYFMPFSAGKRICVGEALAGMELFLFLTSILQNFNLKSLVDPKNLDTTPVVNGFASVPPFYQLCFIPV
CYP2C19 inhib – blocks human cytochrome P450 2C19. CYP2C19 Supersomes, luciferin-H EGE luminescence, 30 min. inhibition, % at 5 µM. P33261. 96,000 tested, 21% active;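 active means CYP2C19 inhibition above a set limit at 5 µM in the primary screen, cut at about 50% in these data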
CYP2C19 activ – cytochrome P450 2C19 (human) activation. P33261. recombinant CYP2C19, luciferin-H EGE luminescence; active compounds read high; 0 = fully inhibited enzyme, 1 = untreated enzyme. activation factor at 5 µM. 96,000 tested, under 10 active. AID 1025;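 active means activation factor of at least 2 at 5 µM in the primary screen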
sEH inh – soluble epoxide hydrolase (human) inhibition; recombinant human sEH enzymatic activity assay; P34913; inhibition, % at 2 µM; AID 707; 91,000 tested, 0.34% active; in the data active means inhibition above about 80%
CYP2C9 act – CYP2C9 (human) activation; 96,000 tested, 1.4% active; recombinant CYP2C9, luciferin-H conversion, luminescence; active compounds read high; factor 1 = untreated enzyme, 0 = blocked; activation factor at 5 µM;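 active means activation factor of 2 or more for CYP2C9 at a 5 µM dose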
sEH act – soluble epoxide hydrolase (human) activation. purified human sEH enzymatic activity, activator screen. P34913. activation, % at 2 µM. 91,000 tested, 0.04% active; in the data active means activation above about 37%
Each line names hits and unclear results; the compound was inactive in the other large screens. Shown are actives, neighbours in structure and some others; about 27% of the full set was active somewhere.

CCC(c1nnnn1CCC(C)C)N1CCC(C(N)=O)CC1 (centres undefined)	none
O=C1c2oc3ccc(Cl)cc3c(=O)c2C(c2ccccn2)N1CCCN1CCOCC1 (centres undefined)	none (no result: sEH inh, sEH act)
CCCn1c(N)c(C(=O)CSc2nnc(C3CC3)n2Cc2ccccc2)c(=O)[nH]c1=O	CYP2C9 inhib 59
CC(Sc1nc(-c2ccccc2)cc(C(F)(F)F)n1)C(=O)Nc1sc2c(c1C#N)CCC2 (centres undefined)	CYP2C9 inhib 64
Cc1nnc(SCC(=O)OC2CC(C)CCC2C(C)C)[nH]c1=O (centres undefined)	CYP2C9 inhib 88.0
COc1ccccc1NC(=O)CN(C)S(=O)(=O)c1ccc(F)cc1	CYP2C19 inhib 55.9, CYP2C9 act 2.3
CCOc1ccccc1NS(=O)(=O)c1ccc(OC)c(OC)c1	none (no result: CYP2C9 inhib, CYP2C19 inhib, CYP2C19 activ, CYP2C9 act)
CCOc1cc(CNc2ccccc2SC)ccc1O	CYP2C19 inhib 66.9
O=c1c2c3c(sc2n2cnnc2n1C1CCCCC1)CCC3	none (no result: sEH inh, sEH act)
O=C(c1ccncc1)c1ccc(NS(=O)(=O)c2ccc(Br)s2)cc1	CYP2C9 inhib 98.7
O=C(NCc1ccc2c(c1)OCO2)C1CCCN(S(=O)(=O)c2cccnc2)C1 (centres undefined)	none
Cc1cccc(OCC(=O)Nc2ccc(S(=O)(=O)N3CCN(C)CC3)cc2)c1	none (no result: CYP2C9 inhib, CYP2C19 inhib, CYP2C19 activ, CYP2C9 act)
O=C(NCCC1=CCCCC1)C1CCN(S(=O)(=O)c2cccc3cccnc23)CC1	none
N#CCCN/N=C(/Cc1nc2ccccc2[nH]1)c1ccc(Cl)cc1	CYP2C9 inhib 75, CYP2C19 inhib 98
COC(=O)c1ccc(OCCOc2ccccc2)cc1	CYP2C9 inhib 54.4, CYP2C19 inhib 67.2
Cc1onc(-c2c(Cl)cccc2Cl)c1C(=O)NCCc1ccc(S(N)(=O)=O)cc1	CYP2C9 inhib 72.7
O=C(Cn1cnc2ccccc2c1=O)c1ccccc1	none (no result: CYP2C9 inhib, CYP2C19 inhib, CYP2C19 activ, CYP2C9 act)
c1ccc2c(-c3nc(C4CCCCC4)no3)cc(-c3ccncc3)nc2c1	CYP2C9 inhib 80, CYP2C19 inhib 57
Cc1ccc2c(c1)NC(=O)C(CC(=O)NCc1cccnc1)O2 (centres undefined)	none (no result: sEH inh, sEH act)
OC1(c2ccccc2F)CCN(Cc2nnnn2CCc2ccccc2)CC1	CYP2C9 inhib 80, CYP2C19 inhib 65
CC(Sc1ccc2c(c1)OCCO2)C(=O)Nc1ncc(Cl)cc1Cl (centres undefined)	CYP2C19 inhib 69.6
Cc1cc(NC(=O)C(C)C)ncc1NC(=O)c1cccc(F)c1	none
CCN1CCN(S(=O)(=O)c2ccc3ccccc3c2)CC1	CYP2C19 inhib 70.7, CYP2C9 act 2
CCOc1ccc(OCC(=O)Nc2ccc(OC)cc2)cc1	none
COc1ccc(S(=O)(=O)Nc2ccccc2C(=O)OC2CCCN(C)C2)cc1OC (centres undefined)	CYP2C19 inhib 65.9 (no result: sEH inh, sEH act)
COC(=O)c1cc(C(=O)OC)cc(-n2c(C)cc(C(=O)CC#N)c2C)c1	CYP2C9 inhib 69 (no result: sEH inh, sEH act)
CC1CCN(C(=S)c2ccc3c(c2)OCO3)CC1	CYP2C19 inhib 99
COC(=O)c1ccc(C)c(NC(=O)Cn2cnc3ccccc3c2=O)c1	CYP2C9 inhib 99, CYP2C19 inhib 82
COc1ccc(OC)c(C(=O)CSc2nnnn2C)c1	none (no result: sEH inh, sEH act)
Cc1cc(C)n(-c2ccc(Cl)c(C(=O)OCC(=O)N3CCCCC3C)n2)n1 (centres undefined)	none (no result: sEH inh, sEH act)
COc1ccc(-c2noc(CSc3nc(-c4ccccc4)cc(=O)[nH]3)n2)cc1OC	CYP2C9 inhib 60
COc1ccccc1NC(=O)CC1COc2ccccc2O1 (centres undefined)	CYP2C19 inhib 64
COC(=O)c1ccccc1NC(=O)c1cccc(NC(=O)c2ccc(Br)o2)c1C	none
Cc1cc(C)nc(/N=C2\NC(=O)CC3C(=O)NCCN23)n1 (centres undefined)	none (no result: CYP2C9 inhib, CYP2C19 inhib, CYP2C19 activ, CYP2C9 act)
CC(C)(C)OC(=O)NCCc1nnc(S(=O)(=O)Cc2ccc(Cl)cc2Cl)o1	CYP2C9 inhib 80, CYP2C19 inhib 77
COc1ccccc1-c1cc(C(=O)NCc2ccc(Cl)cc2)no1	CYP2C9 act 3.2
Cc1cc2ccccc2c(=O)n1CC(=O)NCC(=O)N1CCN(c2ccccc2F)CC1	CYP2C9 act 2.1
O=C(CSc1nc2ccccc2[nH]1)NCCN1CCCCC1	none
COc1ccc(-c2noc(CSc3nnc(-c4ccncc4)n3-c3ccc(F)cc3)n2)cc1OC	CYP2C19 inhib 59
Cc1ccc2c(CN3CCCc4ccccc43)cc(=O)oc2c1C	none
Cc1cccc(CSc2ncnc3nc[nH]c23)c1	CYP2C19 inhib 72 (no result: sEH inh, sEH act)
COc1ccccc1CNC(=O)CC(NS(=O)(=O)c1ccc(C)cc1)c1ccco1 (centres undefined)	none
COc1ccc(COC(=O)Nc2cc3c(C(F)(F)F)nn(C)c3s2)cc1	none
CC(C)(C)Nc1ncnc2c1cnn2-c1ccccc1	CYP2C9 inhib 63 (no result: sEH inh, sEH act)
CCCN1C(=O)C(O)(CC(=O)c2ccc3c(c2)OCCO3)c2ccccc21 (centres undefined)	CYP2C19 inhib 75.6
COc1cccc(CN2C(=O)C3(C(C#N)=C(N)OC4=C3C(=O)CCC4)c3ccccc32)c1 (centres undefined)	CYP2C9 inhib 66
Cc1ccc(-c2noc(CCCc3ccccc3)n2)cc1	none
CCc1nnc(NC(=O)[C@@H](NC(=O)c2cccc(S(=O)(=O)N3CCOCC3)c2)C(C)C)s1	none
Cc1ccc(C)c(-c2cc(C(=O)Nc3sc(C)c(C)c3C(N)=O)c3ccccc3n2)c1	CYP2C9 inhib 96
CC(c1ccccc1)n1c(-c2ccncc2)n[nH]c1=S (centres undefined)	CYP2C9 inhib 65, CYP2C19 inhib 78
Cc1ccc(C2(c3ccc(C)cc3)CC2C(=O)Nc2ccc([N+](=O)[O-])cc2O)cc1 (centres undefined)	CYP2C9 inhib 75.2
COc1cc(/C=N/n2cnnc2)ccc1OCc1ccc(C)cc1	CYP2C9 inhib 70
NC(=S)NNC(=O)c1ccccc1	none
COc1ccc(Br)cc1S(=O)(=O)N1CCOCC1	none
Cc1ccc2[nH]c(=O)c(C(c3nnnn3C3CCCC3)N3CCCc4ccccc43)cc2c1 (centres undefined)	none (no result: CYP2C9 inhib, CYP2C19 inhib, CYP2C19 activ, CYP2C9 act)
CCN(CC)S(=O)(=O)c1cc(Br)c(C)cc1OC	CYP2C9 act 2
CC1CN(C(=O)Cc2ccc(-c3ccccc3)cc2)CC(C)O1 (centres undefined)	CYP2C9 inhib 57, CYP2C19 inhib 58
Cc1nc2ccc(NC(=S)NC(C)C)cc2nc1C	none
c1ccc(-c2nnc3sc(CN4CCc5ccccc54)cn23)cc1	none (no result: CYP2C9 inhib, CYP2C19 inhib, CYP2C19 activ, CYP2C9 act)
COc1cc2c(cc1NC(=O)Nc1cccc(C)c1)oc1ccccc12	none
Cc1ccccc1OCC(=O)Nc1sc(C(=O)Nc2cccc(C)c2C)c(C)c1C#N	none
CC1=C(C(=O)Nc2ccccc2)C(c2ccncc2)C(C#N)=C(SCC(=O)NC(C)C)N1 (centres undefined)	CYP2C9 inhib 64.6, CYP2C19 inhib 78.4
COC(=O)c1ccc(CSc2nc3sc4c(c3c(=O)n2C)CCCC4)o1	CYP2C9 inhib 94, CYP2C19 inhib 84 (no result: sEH inh, sEH act)
CC1(C)CC(=O)C2=C(C1)OC(N)=C(C#N)C2c1cccc(OC(=O)c2ccco2)c1 (centres undefined)	CYP2C9 inhib 76
Cc1ccc(CNC(=O)C(OC(=O)c2ccco2)C(C)C)cc1 (centres undefined)	CYP2C9 inhib 61, CYP2C19 inhib 86 (no result: sEH inh, sEH act)
COc1ccccc1NC(=O)N(Cc1ccco1)Cc1cc2cccc(C)c2[nH]c1=O	CYP2C9 inhib 82, CYP2C19 inhib 90

Bioassay records: PubChem BioAssay, several laboratories
